Experimental data as given in PubChem BioAssay.
For some of these results: Results with a measured potency or affinity are listed apart. Activity calls are given as the source filed them.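 Rule for the calls, unless noted: active = luciferase signal above three times the same-plate solvent-only control wells; inactive = the rest.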

How the values were obtained:
[1] = target: Mitogen-activated protein kinase 7 (Homo sapiens) (UniProt Q13164); experiment: ERK5 transactivation activators in reporter cells, primary screen, cell-based, HTS (AID 1508626); conditions: HeLa Gal4-ERK5 transactivation, 18 h, at 5 µM, stronger effect = higher value;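 note: luciferase driven by Gal4-ERK5 fusion binding five Gal4 sites before minimal TATA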
[2] = liver-stage malaria parasite growth inhibition, primary screen, cell-based, HepG2, luciferase luminescence, HepG2 viability (AID 624349; in the data active = parasite load remaining mostly below about 12%, no sharp cut-off; inactive = mostly above about 10%;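 note: 100% = mean of DMSO negative control wells on the same plate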); conditions: P. berghei liver stage in HepG2, luciferase luminescence, concentration not given here; parasite load remaining: stronger effect = lower value; viability: measured here: HepG2 viability without parasites
[3] = polyglutamine-triggered caspase-3 activation inhibitors, cell-based (AID 1583); conditions: polyglutamine-induced caspase-3 activation, cell assay; stronger effect = higher value;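 tested at 10 µM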
[4] = suppressors of polyQ aggregation in yeast, 75Q-TubU reporter (AID 1593); conditions: Yeast 75Q polyglutamine aggregation reporter
[5] = rescue of polyQ-huntingtin neuronal dysfunction in worms, whole organism, C. elegans mechanosensory neurons, N-terminal huntingtin (AID 1599); conditions: touch response, stronger effect = higher value
[6] = inhibitors of mitochondrial cytochrome c release, biochemical, purified mitochondria (AID 1603); conditions: stronger effect = lower value;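 note: mouse liver mitochondria challenged with calcium chloride; signal normalized to the plate average as 100%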
[7] = inhibitors of polyQ protein aggregation (AID 1604); conditions: polyglutamine-induced protein aggregation inhibition assay; stronger effect = higher value; tested at 2.5 µM
[8] = enhancers of glutamate uptake in motor neurons, MN-1 cell line (AID 1612); conditions: MN-1 motor neuron cells, stronger effect = higher value;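 note: tested at 1 µM final; 0% = mean of DMSO vehicle wells on each plate; positive means more glutamate uptake than control and negative means less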
[9] = suppressors of polyglutamine aggregation in yeast, 75Q-TubH (AID 1616); conditions: S. cerevisiae 75Q-TubH polyglutamine aggregation suppression; stronger effect = higher value
[10] = reducers of polyQ inclusions in PC12 cells, cell-based, NGF-treated PC12, GFPQ80 (AID 1614); conditions: PC12 NGF-treated GFP-polyQ80 inclusion reduction;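 note: lower means fewer inclusions and 0 means no inclusions at all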

Mitogen-activated protein kinase 7 (Homo sapiens), sequence (Q13164 whole entry, looked up, the tested form may be a part): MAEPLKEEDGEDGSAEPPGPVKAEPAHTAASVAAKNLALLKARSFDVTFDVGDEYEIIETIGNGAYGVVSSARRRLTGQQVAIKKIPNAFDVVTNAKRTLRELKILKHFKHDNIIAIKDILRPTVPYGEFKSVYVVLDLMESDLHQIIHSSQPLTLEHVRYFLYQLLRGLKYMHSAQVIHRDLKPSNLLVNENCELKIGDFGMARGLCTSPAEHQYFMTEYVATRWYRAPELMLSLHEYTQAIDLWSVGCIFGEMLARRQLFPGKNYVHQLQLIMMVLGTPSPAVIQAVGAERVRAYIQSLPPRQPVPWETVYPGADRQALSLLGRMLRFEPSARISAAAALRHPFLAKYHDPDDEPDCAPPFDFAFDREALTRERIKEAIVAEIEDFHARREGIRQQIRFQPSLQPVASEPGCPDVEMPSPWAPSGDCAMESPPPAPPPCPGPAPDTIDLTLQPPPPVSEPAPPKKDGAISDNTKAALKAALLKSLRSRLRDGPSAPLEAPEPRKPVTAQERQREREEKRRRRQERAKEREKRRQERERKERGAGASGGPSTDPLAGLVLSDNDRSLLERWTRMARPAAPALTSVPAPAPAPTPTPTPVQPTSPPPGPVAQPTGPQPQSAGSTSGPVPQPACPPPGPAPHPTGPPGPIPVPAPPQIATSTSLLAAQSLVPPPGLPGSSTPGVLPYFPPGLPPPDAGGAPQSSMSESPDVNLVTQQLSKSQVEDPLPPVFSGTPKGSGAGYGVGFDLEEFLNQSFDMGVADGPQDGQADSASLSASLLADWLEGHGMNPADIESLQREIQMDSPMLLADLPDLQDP

SMILES: COC(=O)CC[C@@H](C)[C@H]1CC[C@H]2[C@@H]3CC[C@@H]4C[C@H](O)CC[C@]4(C)[C@H]3C[C@H](O)[C@]12C
- luciferase signal [1]: 108 AU (inactive)

SMILES: CC1=C2[C@H](/C=C(\C)C(=O)O)CC[C@@H](C)[C@H]2CC1
- luciferase signal [1]: 68 AU (inactive)

SMILES: C=C[C@](C)(O)CCC=C(C)C
- luciferase signal [1]: 36 AU (inactive)

SMILES: CC1=CC(=O)CC(C)(C)C1(O)/C=C/C(C)=C\C(=O)O (configuration not stated)
- parasite load remaining [2]: 91.5% (inactive)
- viability [2]: 73.1%
- luciferase signal [1]: 48 AU (inactive)

SMILES: COC(=O)C[C@H]1C(C)(C)C(=O)[C@@H]2CC3C4=CC(=O)O[C@@H](c5ccoc5)[C@]4(C)CCC3[C@@]1(C)C2=O (some centres not stated)
- luciferase signal [1]: 24 AU (inactive)

SMILES: COC(=O)Oc1ccccc1C(=O)O
- luciferase signal [1]: 40 AU (inactive)

SMILES: CC(=O)OCC(=O)[C@H]1CC[C@H]2[C@@H]3CC=C4C[C@@H](O)CC[C@]4(C)[C@H]3CC[C@]12C
- luciferase signal [1]: 256 AU (active)

SMILES: CC[C@@H](C(=O)C(C)[C@@H](O)[C@H](C)CCc1ccc(C)c(O)c1C(=O)O)C1OC(CC)(C2CC[C@](O)(CC)[C@H](C)O2)C[C@@H]1C (some centres not stated)
- inhibition [3]: 75.5%
- score [4]: 1
- rescue above control [5]: 0
- cytochrome c release ratio [6]: 1
- inhibition of aggregation [7]: 74%
- glutamate uptake change [8]: -67.2%
- aggregation suppression score [9]: 0.948
- parasite load remaining [2]: -0.43% (inactive)
- viability [2]: 84.4%

SMILES: CC(=O)[C@H]1CC[C@H]2[C@@H]3CCC4=CC(=O)CC[C@]4(C)[C@H]3C(OC(=O)CCC(=O)O)C[C@]12C (some centres not stated)
- luciferase signal [1]: 60 AU (inactive)

SMILES: CC(=O)O[C@H]1CC[C@@]2(C)[C@@H](CC[C@@H]3[C@@H]2CC(=O)[C@]2(C)[C@@H]4[C@H](C[C@@H]32)O[C@]2(CC[C@@H](C)CO2)[C@H]4C)C1
- luciferase signal [1]: 56 AU (inactive)

SMILES: COc1ccc(-c2coc3cc(OC(C)=O)cc(OC(C)=O)c3c2=O)cc1
- luciferase signal [1]: 80 AU (inactive)

SMILES: CC1CC2C3CCC4=CC(=O)C=CC4(C)[C@@]3(F)C(O)CC2(C)[C@@]1(O)C(=O)CO (some centres not stated)
- inhibition [3]: 7.1%
- score [4]: 1.26
- rescue above control [5]: 8.02
- cytochrome c release ratio [6]: 1.12
- inhibition of aggregation [7]: 59.3%
- glutamate uptake change [8]: -14.9%
- inclusion score [10]: 2
- aggregation suppression score [9]: 1.3

SMILES: CC(=O)O[C@H]1CC[C@@]2(C)C(=CC[C@H]3[C@@H]4CC[C@H]([C@H](C)CCCC(C)C)[C@@]4(C)CC[C@@H]32)C1
- luciferase signal [1]: 56 AU (inactive)

SMILES: O=c1c(O)c(-c2ccc(O)c(O)c2)oc2c(O[C@@H]3O[C@H](CO)[C@@H](O)[C@H](O)[C@H]3O)c(O)cc(O)c12
- luciferase signal [1]: 36 AU (inactive)

SMILES: C[C@H](CCC(=O)O)[C@H]1CC[C@H]2[C@@H]3CC[C@@H]4C[C@H](O)CC[C@]4(C)[C@H]3C=C[C@]12C
- luciferase signal [1]: 16 AU (inactive)

SMILES: CC(=O)N[C@@H](Cc1c[nH]c2ccccc12)C(N)=O
- inhibition [3]: 11.7%
- score [4]: 1.31
- rescue above control [5]: 23.8
- cytochrome c release ratio [6]: 0.46
- inhibition of aggregation [7]: 60.3%
- glutamate uptake change [8]: -9.38%
- aggregation suppression score [9]: 1.53
- parasite load remaining [2]: 142% (inactive)
- viability [2]: 71.9%
- luciferase signal [1]: 80 AU (inactive)

SMILES: C[C@H]1[C@@H](O)O[C@@H]2O[C@@]3(C)CC[C@H]4[C@H](C)CC[C@@H]1[C@@]24OO3
- luciferase signal [1]: 52 AU (inactive)

SMILES: COC(=O)C(C)C[N+](C)(C)C (configuration not stated)
- inhibition [3]: -13.8%
- score [4]: 1.1
- rescue above control [5]: -5.92
- cytochrome c release ratio [6]: 1.54
- inhibition of aggregation [7]: 60.6%
- glutamate uptake change [8]: 0.97%
- inclusion score [10]: 2
- aggregation suppression score [9]: 1.5

SMILES: CCC(=O)OCC(=O)[C@@]1(OC(=O)CC)[C@H](C)CC2C3C(Cl)CC4=CC(=O)C=C[C@]4(C)C3C(O)C[C@@]21C (some centres not stated)
- luciferase signal [1]: 108 AU (inactive)
